Values without a mark were called inactive. The rule behind the calls is not given here.
Target: VTCN1, Q7Z7D3
Sequence (Q7Z7D3 whole entry): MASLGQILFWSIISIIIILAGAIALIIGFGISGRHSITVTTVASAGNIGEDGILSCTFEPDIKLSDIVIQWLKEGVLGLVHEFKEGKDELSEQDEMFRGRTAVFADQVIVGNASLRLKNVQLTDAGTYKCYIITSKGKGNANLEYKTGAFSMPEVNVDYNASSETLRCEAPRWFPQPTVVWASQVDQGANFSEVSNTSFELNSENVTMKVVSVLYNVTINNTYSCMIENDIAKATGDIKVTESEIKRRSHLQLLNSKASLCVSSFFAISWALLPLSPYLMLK

B1: design_598_15ab41e9-cad4-4381-8935-81f74b313fe8_790_dldesign_0_cycle1_af2pred (protein)
chain: MEKEAEKFAEEGKKKVEELKKKLEENKDNAEKNEELAKKARELAKEFEEEGKKAPEEMRKKLAEIAQEAREVAAEAKGLAIIAKEK
binding in a display sort: not found

B2: design_598_15ab41e9-cad4-4381-8935-81f74b313fe8_231_dldesign_0_cycle1_af2pred (protein)
chain: AEAELARAREVAKRVAEKLREAAKEAEKIDPEVAEKGRKVAEAAEAATAGTVEEIAAATQEARQALAEAEFLVKK
binding in a display sort: not found

B3: design_598_15ab41e9-cad4-4381-8935-81f74b313fe8_1361_dldesign_0_cycle1_af2pred (protein)
chain: DETKKALAEMSELRHQLDAEAKWYEKHAKESEKYKEAAKEAKEGADYAKKALKKAKEGTPEEALKAAKEALEELKKKEEKVEKLFKEA
binding in a display sort: not found

B4: design_598_15ab41e9-cad4-4381-8935-81f74b313fe8_1419_dldesign_0_cycle1_af2pred (protein)
chain: DIAKVTQQAQEELTEYAFKVPELKEEFDAARKESVKLGKEGASTSPEAAEKASKEIKKITEEMKKKAEEAL
binding in a display sort: not found

B5: design_598_15ab41e9-cad4-4381-8935-81f74b313fe8_1476_dldesign_0_cycle1_af2pred (protein)
chain: SEEKKKEEEKKVKEAEKLAKKAKEAAKKGDVKTAKEYYEKAKKIAKEVKKEGSKELATKAANAAQEAYQAYREAEAKA
binding in a display sort: not found

B6: design_598_15ab41e9-cad4-4381-8935-81f74b313fe8_1263_dldesign_0_cycle1_af2pred (protein)
chain: GMEEIEKRNEEVKKKAEELKKQVEKAEKLAEKGDPEGKKLAEETKKKAIELAKSNPEAEPEVKTEITEIAVEAQGIEHLMKIK
binding in a display sort: not found

B7: design_598_15ab41e9-cad4-4381-8935-81f74b313fe8_205_dldesign_0_cycle1_af2pred (protein)
chain: DFKAKADAEATLERAEQAEKAAKKIGEELAKLAEEAKKLAEAGLKSDDPEKREALTKAARELLKELQKLGKEKKEK
binding in a display sort: not found

B8: design_598_15ab41e9-cad4-4381-8935-81f74b313fe8_1188_dldesign_0_cycle1_af2pred (protein)
chain: KEEEEKKKEEEWKKKADAEAAIEQGKNALEAAKKDPSKAKEAAKVAKKLAKRAPEAKEELEKIAKEAEAIGKA
binding in a display sort: not found

B9: design_598_15ab41e9-cad4-4381-8935-81f74b313fe8_1028_dldesign_0_cycle1_af2pred (protein)
chain: SDEKLAAEASQVGLELKAEVKAGNANPEIKEKLSKEALEKAEKAVKEFEKKSPAAGKVAKEMLKKIKEAAKE
binding in a display sort: not found

B10: design_598_15ab41e9-cad4-4381-8935-81f74b313fe8_1154_dldesign_0_cycle1_af2pred (protein)
chain: EKAKKAAEYSSEAAKHAIKAAKLLKEAGAPQEVLNLLQEAIVNMDKAAEYYAAAMEAAKKNPELGPEIQAELKKAEEHTKKANELL
binding in a display sort: not found

B11: design_598_15ab41e9-cad4-4381-8935-81f74b313fe8_686_dldesign_0_cycle1_af2pred (protein)
chain: SPTEMQEALTDADGYAVLAKNAGIEEVAKKAKEAAKKIKELIKQARADPSKAPELAKKAKELAKEAEKEFEKAKKEFE
binding in a display sort: not found

B12: design_598_15ab41e9-cad4-4381-8935-81f74b313fe8_1042_dldesign_0_cycle1_af2pred (protein)
chain: NLEELIKKAIKAAEKGDAKGAVTYVMDAGAEAGDMKLAVEVGRKIQELLATDPAAGKAASAALIKEAGKKFL
binding in a display sort: not found

B13: design_598_15ab41e9-cad4-4381-8935-81f74b313fe8_1412_dldesign_0_cycle1_af2pred (protein)
chain: DSPAMQLNEALTDAKYAADKIKEVDPSLAPEAQALYDKVKALLEKARKGDAATVAAAAKEAKALAEQAEKLLKQAKERAKKA
binding in a display sort: not found

B14: design_598_15ab41e9-cad4-4381-8935-81f74b313fe8_801_dldesign_0_cycle1_af2pred (protein)
chain: AEKEKKIEELEAKAKEYEAKGKAAEAAGDYKTAAEYYEKAADAYLEMAKVDPEKAEEYIKKAQELYRKSIQYEAKASAA
binding in a display sort: not found

B15: design_598_15ab41e9-cad4-4381-8935-81f74b313fe8_1370_dldesign_0_cycle1_af2pred (protein)
chain: AEFAVKILETLAERVPPEYAVVAREAAEIVKEKGAEGAREAARLVREAAERNPELPEEHRKAMLNAARVLEILAEAE
binding in a display sort: not found

B16: design_598_15ab41e9-cad4-4381-8935-81f74b313fe8_887_dldesign_0_cycle1_af2pred (protein)
chain: GEEKSRAAAEALRAATRAVRAAAATAAAADPATAAAVRAAWAAAVKADDLADAEAALRAAAAAATDPATRALLNAAADAYATIAAIA
binding in a display sort: not found

B17: design_598_15ab41e9-cad4-4381-8935-81f74b313fe8_273_dldesign_0_cycle1_af2pred (protein)
chain: SMAKKIEEGKKLAEELREAVRTAQAIGARLDALVAADPSVAPLATEIRAKASEAIFKIADGKEEEGKALMEEATALAAAAEAAAAAAA
binding in a display sort: not found

B18: design_598_15ab41e9-cad4-4381-8935-81f74b313fe8_1360_dldesign_0_cycle1_af2pred (protein)
chain: DPAQAAFTAKAKERAEQLKALAKEFPEEAEKLTKLAEEGLKLAAGDAETQKKAAEKLQEAYELAAEARAKKA
binding in a display sort: not found

B19: design_598_15ab41e9-cad4-4381-8935-81f74b313fe8_1446_dldesign_0_cycle1_af2pred (protein)
chain: IDSKKASELIREAVRNAQKAGEIAKSLPNGEEIKKRVAEALLLAIDPETAEEGIKLLEELAKEAEELNPEAGKHIKEAAEHLKKFAEL
binding in a display sort: not found
